Compound activity (PubChem)
In the library only some 7.9% were active in any assay of this set; here they are far more common.
HT1080 IDH1KD tx: kills HT-1080 cells with IDH1 knockdown; HT-1080 IDH1 knockdown viability, ATP luminescence, 48 h; Potency, µM (top dose mostly 46.1 µM), for inactives: top-dose activity, negative = toxicity, most hits filed as cytotoxic; 2% of 360,000 active; AID 686971;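 also: 0% = DMSO wells and -100% = cell-free medium wells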
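Viability of IDH1-knockdown HT-1080 fibrosarcoma cells was assessed by CellTiter-Glo after 48 h at 37 °C with titrated compound; concentration-effect curves were classified by fit quality and response size.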
MCF10A rereplic: induces DNA re-replication in MCF 10a normal breast cells; MCF 10A DNA re-replication, Hoechst nuclear intensity, 48 h; Potency, µM (top dose mostly 46.1 µM), for the others: top-dose activity, positive = re-replication, hits mostly activators; 2.9% of 350,000 active; AID 624296; also: % of control where 0% means no effect; nearly all actives have a fitted effect of over 50% in size
KB-3-1 tox: KB-3-1 parental cell cytotoxicity | KB-3-1 viability, CellTiter-Glo ATP luminescence, 72 h | Potency, µM (top dose mostly 46.1 µM), hits mostly cytotoxic | 1.4% of 400,000 active; also: % is scaled to controls: 0 for no effect and ±100 for the full control effect; nearly all actives have a fitted effect of over 60% in size
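Luminescent ATP read-out (CellTiter-Glo) measures survival of drug-naive KB-3-1 cells after 72 h compound exposure at 37 °C. Titration series was screened from lowest to highest concentration, with DMSO vehicle plates as background controls.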
SW480 rereplic: DNA re-replication induction in SW480 cells. Potency, µM (titrated, usually from 46.1 µM), inactives show top-dose re-replication activation, usual class: activators. SW480 DNA re-replication, Hoechst DNA content imaging, 48 h. 1.8% of 340,000 active; also: % of control where 0% means no effect; nearly all actives have a fitted effect of over 55% in size
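Hoechst fluorescence of nuclei (405 nm excitation, 500-530 nm emission) measured by plate-scanning imager after 48 hr compound exposure at 37 C; re-replication scored as increased number of nuclei with elevated intensity.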
KB-V1 cytotox: KB-V1 MDR subline cytotoxicity; Potency, µM (top dose mostly 46.1 µM), hits mostly cytotoxic; KB-V1 MDR cells viability, CellTiter-Glo, 72 h; AID 1347076; 3.4% of 400,000 active; also: % is scaled to controls: 0 for no effect and ±100 for the full control effect; nearly all actives have a fitted effect of over 60% in size
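Potencies derive from concentration-effect curves fitted to normalized luminescence (CellTiter-Glo) of KB-V1 cells treated for 72 h at 37 degrees C in phenol-red-free DMEM containing 10% FBS.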
HT1080NT lethal: kills 2HG-producing HT-1080-NT fibrosarcoma cells; 1.6% of 360,000 active; HT-1080-NT fibrosarcoma viability, CellTiter-Glo ATP luminescence, 48 h; AID 686970; Potency, µM (top dose mostly 46.1 µM), for the others: top-dose activity, negative = less viability, hits mostly cytotoxic;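 also: NT is the 2HG producing partner of a matched IDH1 knockdown line; 0% = DMSO-treated cells and -100% = media-only wells without cells; nearly all actives have a fitted effect of over 55% in size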
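Fibrosarcoma NT cells, 750 per well in 5% FBS RPMI, were exposed to compound for 48 hours. Viability: CellTiter-Glo luminescence.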
Active calls of the source: *. Calls follow the shape of the dose curve; as a rule, active = well fitted curve in the direction sought with a large enough effect; inconclusive = small, poorly fitted or top-dose-only effect, or another doubt; inactive = no such curve, though single readings can be large; an effect the other way counts as inactive or inconclusive. Potency is read from the fitted curve at half-maximal effect.

Results for COc1cc(C(=O)OC2CC3CCC2(C)C3(C)C)ccc1OC(C)=O (configuration not stated) ?
HT1080 IDH1KD tx: -9%; MCF10A rereplic: 15µM*; KB-3-1 tox: inactive; SW480 rereplic: inconclusive; KB-V1 cytotox: inconclusive; HT1080NT lethal: 1%

What do the screens show for `COC(=O)c1c(NC(=O)CC2Nc3ccccc3NC2=O)sc(C)c1C` (configuration not stated)?
HT1080 IDH1KD tx: -1%; MCF10A rereplic: 10µM*; KB-3-1 tox: inactive; SW480 rereplic: 4%; KB-V1 cytotox: inconclusive; HT1080NT lethal: -4%

Results for CCCCCCNC(=O)OC12CN(C(=O)OC(C)C)N(C(=O)OC(C)C)CC1(O)CN(S(=O)(=O)c1ccc(C)cc1)C2 (configuration not stated) ?
HT1080 IDH1KD tx: inconclusive; KB-3-1 tox: inconclusive; KB-V1 cytotox: inactive; HT1080NT lethal: -28%

How did CCN(C(=O)Nc1cn(CC(C)C)c(=O)c2ccccc12)c1cc(C)ccc1C do in these assays?
KB-3-1 tox: inactive; KB-V1 cytotox: inactive

Results for CC(=O)N1CCCC(C)(C(=O)Nc2ccc3oc(C)nc3c2)C1 (configuration not stated) ?
HT1080 IDH1KD tx: 12%; KB-3-1 tox: inactive; KB-V1 cytotox: inactive; HT1080NT lethal: 14%

What do the screens show for `CCOC(=O)C1(C)CCN1C(=O)c1ccc2ccccc2c1` (configuration not stated)?
HT1080 IDH1KD tx: inconclusive; KB-3-1 tox: inactive; KB-V1 cytotox: inactive; HT1080NT lethal: 13%

What do the screens show for `C=CCNC(=S)NNC(=O)c1ccc(OCC(C)C)cc1`?
HT1080 IDH1KD tx: -25%; MCF10A rereplic: -2%; KB-3-1 tox: inactive; SW480 rereplic: 18µM*; KB-V1 cytotox: inactive; HT1080NT lethal: inconclusive

Results for Cc1cc2cc(C(c3nnnn3CC3CCCO3)N3CCCc4ccccc43)c(=O)[nH]c2cc1C (configuration not stated) ?
HT1080 IDH1KD tx: 11µM*; MCF10A rereplic: inconclusive; KB-3-1 tox: inconclusive; SW480 rereplic: inconclusive; KB-V1 cytotox: 21µM*; HT1080NT lethal: inconclusive

What do the screens show for `O=c1ccn(Cc2ccccc2)c(=O)n1Cc1ccccc1`?
HT1080 IDH1KD tx: 0%; MCF10A rereplic: 21µM*; KB-3-1 tox: inactive; SW480 rereplic: -9%; KB-V1 cytotox: inactive; HT1080NT lethal: -3%

Results for COc1ccccc1CNC(=O)c1cc2cc3ccc(Cl)cc3nc2o1 ?
KB-3-1 tox: inactive; KB-V1 cytotox: inconclusive

Results for CCCn1c(NC(=O)c2ccc(Br)cc2)nc2ccccc21 ?
HT1080 IDH1KD tx: -4%; MCF10A rereplic: -5%; KB-3-1 tox: inactive; SW480 rereplic: -3%; KB-V1 cytotox: inactive; HT1080NT lethal: 7%

What do the screens show for `Cc1ccccc1NC(=O)C(C)OC(=O)CCC(=O)c1ccccc1` (configuration not stated)?
HT1080 IDH1KD tx: 0%; KB-3-1 tox: inactive; KB-V1 cytotox: inactive; HT1080NT lethal: 9%

What do the screens show for `Cc1csc2nc(COc3ccc(NC(=O)COc4ccc(F)cc4)cc3)cc(=O)n12`?
KB-3-1 tox: inactive; KB-V1 cytotox: inactive

What do the screens show for `Cc1ccccc1CNC(=O)C1=Cc2ccccc2OC1`?
KB-3-1 tox: inactive; KB-V1 cytotox: inactive

How did O=c1cc(CN2CCN(C/C=C/c3ccccc3)CC2)c2cc(O)ccc2o1 do in these assays?
HT1080 IDH1KD tx: inconclusive; MCF10A rereplic: inconclusive; KB-3-1 tox: inconclusive; SW480 rereplic: inconclusive; KB-V1 cytotox: inconclusive; HT1080NT lethal: 26µM*

What do the screens show for `Cc1ccc(N2C(=O)c3n[nH]c(C)c3C2c2cccnc2)cc1` (configuration not stated)?
HT1080 IDH1KD tx: -7%; MCF10A rereplic: -4%; KB-3-1 tox: inactive; SW480 rereplic: -1%; KB-V1 cytotox: inactive; HT1080NT lethal: -14%

Results for CCOc1ccccc1C1CC(=O)Nc2cc(C)c(C)cc21 (configuration not stated) ?
HT1080 IDH1KD tx: 15µM*; MCF10A rereplic: inconclusive; KB-3-1 tox: inconclusive; SW480 rereplic: 18µM*; KB-V1 cytotox: 8.2µM*; HT1080NT lethal: inconclusive

How did COc1ccc(/C=N/NC(=O)c2cccnc2)cc1CSc1nc2ccccc2s1 do in these assays?
HT1080 IDH1KD tx: inconclusive; MCF10A rereplic: inconclusive; KB-3-1 tox: inconclusive; SW480 rereplic: 21µM*; KB-V1 cytotox: 12µM*; HT1080NT lethal: inconclusive

What do the screens show for `COc1ccc(CNC(=O)c2cc3ccccc3o2)cc1OC`?
HT1080 IDH1KD tx: -18%; MCF10A rereplic: -1%; KB-3-1 tox: inactive; SW480 rereplic: 13%; KB-V1 cytotox: 8.2µM*; HT1080NT lethal: -9%

Results for O=C(CSc1nc(-c2ccc(F)cc2)[nH]c1-c1ccc(F)cc1)Nc1ccc2c(c1)OCCO2 ?
KB-3-1 tox: inconclusive; KB-V1 cytotox: 18µM*

What do the screens show for `CS(=O)(=O)N(CC(=O)Nc1ccc(S(=O)(=O)N2CCOCC2)cc1)c1cccc(F)c1`?
HT1080 IDH1KD tx: -1%; MCF10A rereplic: inconclusive; KB-3-1 tox: inactive; SW480 rereplic: 23µM*; KB-V1 cytotox: inactive; HT1080NT lethal: -1%

Results for CCOc1cccc(C2C(C#N)=C(N)Oc3cc(C)[nH]c(=O)c32)c1OCC (configuration not stated) ?
HT1080 IDH1KD tx: 7%; MCF10A rereplic: 0%; KB-3-1 tox: inactive; SW480 rereplic: 1%; KB-V1 cytotox: inactive; HT1080NT lethal: 14%

What do the screens show for `COc1cc(N/N=C(\C)c2ccc(N)cc2)nc(-c2ccccc2)n1`?
HT1080 IDH1KD tx: -25%; MCF10A rereplic: 18µM*; KB-3-1 tox: inactive; SW480 rereplic: 3%; KB-V1 cytotox: inactive; HT1080NT lethal: -2%

How did O=C(Nc1cccc(Cl)c1)Nc1csc([N+](=O)[O-])c1 do in these assays?
HT1080 IDH1KD tx: 7.3µM*; MCF10A rereplic: inconclusive; KB-3-1 tox: inconclusive; SW480 rereplic: inconclusive; KB-V1 cytotox: inconclusive; HT1080NT lethal: 21µM*

Results for N#Cc1c(N)oc(-c2ccc3c(c2)OCO3)c1-c1ccc2c(c1)OCO2 ?
HT1080 IDH1KD tx: 4%; MCF10A rereplic: 10%; KB-3-1 tox: inactive; SW480 rereplic: 5%; KB-V1 cytotox: 16µM*; HT1080NT lethal: 2%
